Laboratory results: PubChem BioAssay AID2535 (National Center for Advancing Translational Sciences (NCATS), 2010)
Unmarked numbers belong to inactive results. Calls of active or inactive are those of the source. The call rests on the fitted dose curve; in most records, active means well fitted curve in the direction sought with a large enough effect; inconclusive means small, poorly fitted or top-dose-only effect, or effect the other way, or another doubt; inactive means no such curve, though single readings can be large or run the other way.

The compounds below were run against Pyruvate kinase PKLR (Homo sapiens) (UniProt P30613) (assay: Secondary Concentration-Response Assay for Activators of Human Liver Pyruvate Kinase: for Probe SAR). Conditions: purified hPK-L, ATP production, Kinase-Glo luminescence; series mostly up to 58.3 µM; activity change, positive = activation: at the top concentration.
Text: NIH Chemical Genomics Center [NCGC]
Matthew G. Vander Heiden, M.D., Ph.D. [Harvard Medical School, 77 Avenue Louis Pasteur, Boston, MA 02115]
Human pyruvate kinase liver (hPK-L) enzyme was supplied as a highly purified (>95% pure) preparation from Harvard Medical School and assayed for its ability to generate ATP from ADP using phosphoenolpyruvate (PEP) as a substrate. ATP generation was detected in a coupled reaction by luciferase-mediated luminescence, an ATP-dependent process. Pyruvate kinase substrates, PEP and ADP, were present in the assay at Km and approximately 10-fold below Km respectively. The enzyme was assayed at an intermediate level of activity to screen for both inhibitors and activators.
NCGC Assay Protocol Summary for L-isoform:
Three uL of substrate mix (at r.t.) in assay buffer (50 mM Imidazole pH7.2, 50 mM KCl, 7 mM MgCl2, 0.01% Tween 20, 0.05% BSA) was dispensed into white solid bottom 1,536 well microtiter plates so that the final concentrations of substrates in the assay were 0.1 mM ADP and 0.5 mM PEP. 23 nL of compound were delivered by a pin tool and 1 uL of enzyme mix (final concentration of 0.1 nM) in assay buffer (4 degree Celsius) was added. Plates were incubated at room temperature for 1 hour. Two uL of detection mix (Kinase-Glo, Promega; at 4 degree Celsius protected from light) was added and luminescence read by a ViewLux (Perkin Elmer) at 1 second exposure/plate. Data were normalized to the uninhibited (row 31). Additionally, a no enzyme and 5-fold enzyme control was dispensed in row 32, split equally between the two conditions.
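Further: 0% = uninhibited enzyme wells on each plate.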

Pyruvate kinase PKLR (Homo sapiens), sequence (P30613 whole entry, looked up): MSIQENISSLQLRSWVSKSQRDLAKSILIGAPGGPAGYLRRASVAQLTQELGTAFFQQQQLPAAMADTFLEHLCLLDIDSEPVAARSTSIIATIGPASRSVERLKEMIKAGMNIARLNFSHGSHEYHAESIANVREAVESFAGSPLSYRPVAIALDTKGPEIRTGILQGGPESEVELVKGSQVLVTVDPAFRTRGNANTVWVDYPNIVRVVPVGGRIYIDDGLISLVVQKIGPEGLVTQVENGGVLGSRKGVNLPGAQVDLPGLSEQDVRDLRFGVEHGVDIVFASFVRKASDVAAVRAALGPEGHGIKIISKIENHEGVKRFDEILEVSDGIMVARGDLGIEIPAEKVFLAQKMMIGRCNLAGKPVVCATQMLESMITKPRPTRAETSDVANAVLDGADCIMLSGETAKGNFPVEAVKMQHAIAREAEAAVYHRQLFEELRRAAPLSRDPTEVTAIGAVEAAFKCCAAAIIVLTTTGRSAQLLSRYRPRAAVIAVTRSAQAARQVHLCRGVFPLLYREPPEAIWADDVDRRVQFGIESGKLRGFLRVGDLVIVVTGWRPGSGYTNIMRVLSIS

Structure (SMILES)	activity change, positive = activation	outcome
O=C1CCc2cc([S+](=O)([O-])NC3CCOCC3)ccc2N1	-3.54%	
Cc1ccc(NS(=O)(=O)c2ccc3c(c2)CCN(C(=O)C(F)(F)F)C3)cc1C	4.85%	
Cc1cc(NS(=O)(=O)c2ccc3c(c2)CCC(=O)N3)ccc1Cl	13.3%	
Cc1ccc(NS(=O)(=O)c2ccc3c(c2)CCC(C)(C)O3)cc1C	7.91%	
Cc1ccc(NC(=O)c2ccc3c(c2)CCC(=O)N3)cc1C	3.59%	
O=C1CCc2cc(S(=O)(=O)NCc3ccccc3)ccc2N1	4.67%	
COc1cccc(Cn2ncc3c4sc(SC)cc4n(C)c3c2=O)c1	1.35%	
O=C1CCc2cc(Cl)c(S(=O)(=O)Nc3ccc(Cl)c(Cl)c3)cc2N1	9.66%	
O=C1CCc2cc(S(=O)(=O)Nc3ccc(F)cc3)ccc2N1	-0.305%	
Cc1ccc(NS(=O)(=O)c2ccc3ccccc3c2)cc1C	5.46%	
COc1ccc(S(=O)(=O)Nc2ccc(C)c(C)c2)cc1	9.75%	
CNc1cccc(S(=O)(=O)N2CCN(S(=O)(=O)c3ccc4c(c3)OCCO4)CC2)c1	17.7%	
O=C1CCc2cc(S(=O)(=O)Nc3ccccc3F)ccc2N1	-10.2%	
Cc1ccc(NS(=O)(=O)c2ccc(-c3ccccc3)cc2)cc1C	10.8%	
Cc1cc(N2C(=O)c3ccccc3C2=O)no1	-9.96%	
O=C1CCc2cc(S(=O)(=O)Nc3ccc4c(c3)OCCO4)ccc2N1	8.86%	
O=C1CCc2cc(S(=O)(=O)Nc3cccc(C(F)(F)F)c3)ccc2N1	-3.5%	
Cc1ccccc1Nc1c(-c2ccc(Cl)s2)nc2ccccn12	1.64%	
Cc1ccc(NS(=O)(=O)c2cc3c(cc2Cl)NC(=O)CO3)cc1C	2.95%	
O=C1c2ccccc2C(=O)N1c1ccncc1	-1.3%	

Structure (SMILES)	activity change, positive = activation	outcome
Cc1cc(C)n2c(Nc3ccccc3)c(-c3ccc(C)o3)nc2n1	7%	
Cc1ccc(NS(=O)(=O)c2cc3c(cc2-c2cn[nH]c2)NC(=O)CO3)cc1C	-3.69%	
O=S(=O)(c1ccc2c(c1)OCCO2)N1CCN(S(=O)(=O)c2c(F)cccc2F)CC1		inactive
Cc1ccc(NS(=O)(=O)c2cc3c(cc2-c2ccco2)NC(=O)CO3)cc1C	5.64%	
Cc1ccc(NS(=O)(=O)c2cc3c(cc2N(C)C)CCC(=O)N3)cc1C	14.3%	
COc1ccc(NS(=O)(=O)c2ccc3c(c2)CCC(=O)N3)cc1	4.38%	
O=C1c2ccccc2C(=O)N1C1CCCCC1	2.06%	
Cc1ccc(C)c(OC2=NS(=O)(=O)c3ccccc32)c1	-1.9%	
O=C1CCc2cc(S(=O)(=O)Nc3cccc(Br)c3)ccc2N1	6.23%	
CCNc1cccc(S(=O)(=O)N2CCCN(S(=O)(=O)c3ccc4c(c3)OCCO4)CC2)c1	25.5%	
Cc1ccc(NS(=O)(=O)c2cc3c(cc2N2CCCCC2)NC(=O)CC3)cc1C	-2.91%	
Cc1ccc(NS(=O)(=O)c2cc3c(cc2Cl)CCC(=O)N3)cc1Cl	14.3%	
O=C1c2ccccc2C(=O)N1c1ccccc1O	-14.9%	
Cc1cccc(NS(=O)(=O)c2ccc3c(c2)CCC(=O)N3)c1	5.35%	
Cc1ccccc1OC1=NS(=O)(=O)c2ccccc21	0.916%	
CC(=O)N1c2ccc(S(=O)(=O)Nc3ccc(C)c(C)c3)cc2CC1C (stereo not given)	29.6%	
Nc1cc(S(=O)(=O)N2CCN(S(=O)(=O)c3ccc4c(c3)OCCO4)CC2)ccn1	21.6%	
Cc1cc(N2C(=O)c3ccccc3C2=O)n[nH]1	-12.2%	
O=C1CCc2cc(S(=O)(=O)Nc3cccc(F)c3)ccc2N1	-8.3%	
Cc1ccc(-c2nc3cccc(C)n3c2Nc2ccc(F)cc2)o1	4.76%	
